Compound activity as filed in PubChem.
CHX counter: Cycloheximide Counterscreen for Small Molecule Inhibitors of Shiga Toxin | cell reporter, cycloheximide protein synthesis inhibition counterscreen | max response, % | 12% of 300,000 active | AID 2314, 2010; in the data active = max response mostly above about 13%, no sharp cut-off; inactive = mostly below about 14%; note: read at 38.3 µM for the half of the compounds with a filed dose; 0% is about no effect
Shiga inhibitor: A qHTS for Small Molecule Inhibitors of Shiga Toxin; Vero cells, Shiga toxin protein synthesis inhibition reporter; inhibition, % at 38.7 µM; 9.2% of 290,000 active; in the data active = inhibition mostly above about 28%, no sharp cut-off; inactive = mostly below about 43%; note: 0% is about no effect
TbPYK inhibitor: qHTS of Trypanosoma Brucei Inhibitors; TbPYK enzyme, Kinase-Glo Plus ATP luminescence, 45 min; Potency, µM (doses to about 76.8 µM), inactives show at the highest dose activity, negative = inhibition, actives largely listed as inhibitors; 0.12% of 410,000 active; note: potency is the fitted concentration of half-maximal effect; % is set by controls: 0 for no effect and ±100 for the full control effect; nearly all actives have a fitted effect of over 50% in size
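Luminescence from Kinase-Glo Plus, added after a 45-minute room-temperature reaction, served as the end-point read-out. The enzyme and substrate were preincubated with compound before ADP (130 uM final) initiated turnover. Concentration-effect curves came from normalized qHTS data.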
RE007 growth inh: qHTS Assay for Inhibitors of the HIV-1 protein Vpr; 0.21% of 360,000 active; Potency, µM (top dose mostly 92.2 µM), for inactives: top-dose activity change, negative = less growth, actives largely listed as inhibitors; S. pombe RE007 Vpr strain, BacTiter-Glo ATP luminescence, 24 h; AID 651644, 2012; active = well fitted falling curve with a large enough effect; inconclusive = small, poorly fitted or top-dose-only effect; inactive = no such curve, though single readings can be large or run the other way; note: potency is the fitted concentration of half-maximal effect; % is set by controls: 0 for no effect and ±100 for the full control effect; nearly all actives have a fitted effect of over 50% in size
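Fission yeast RE007 carrying one integrated HIV-1 vpr copy, seeded at OD 0.01 in PMG+AL medium with 23 nL pinned compound. Grown 24 h at 30 degrees; viability read by BacTiter-Glo luminescence after 5 min.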
LmPK inh: qHTS Assay for Inhibitors of Leishmania Mexicana Pyruvate Kinase (LmPK). AID 1721, 2009. Potency, µM (doses to about 57.5 µM), for inactives: at the highest dose activity change, negative = inhibition, actives largely listed as inhibitors. 0.37% of 290,000 active. purified LmPK, Kinase-Glo ATP luminescence, 1 h. Q27686; note: potency is the fitted concentration of half-maximal effect; % is set by controls: 0 for no effect and ±100 for the full control effect
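In 50 mM imidazole pH 7.2 with 7 mM MgCl2, LmPK (0.1 nM) turned over PEP (0.5 mM) and ADP (0.1 mM) for 1 h at room temperature. Luciferase read-out of ATP.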
FBPA Giardia inh: qHTS Assay for Inhibitors of Fructose-1,6-bisphosphate Aldolase from Giardia Lamblia. A8B2U2. purified Giardia FBPA. Potency, µM (highest dose often 59.6 µM), inactives show top-dose activity, negative = inhibition, hits mostly inhibitors. 0.71% of 290,000 active; note: potency is the fitted concentration of half-maximal effect; % is set by controls: 0 for no effect and ±100 for the full control effect; nearly all actives have a fitted effect of over 55% in size
Target sequence (A8B2U2 whole entry, looked up): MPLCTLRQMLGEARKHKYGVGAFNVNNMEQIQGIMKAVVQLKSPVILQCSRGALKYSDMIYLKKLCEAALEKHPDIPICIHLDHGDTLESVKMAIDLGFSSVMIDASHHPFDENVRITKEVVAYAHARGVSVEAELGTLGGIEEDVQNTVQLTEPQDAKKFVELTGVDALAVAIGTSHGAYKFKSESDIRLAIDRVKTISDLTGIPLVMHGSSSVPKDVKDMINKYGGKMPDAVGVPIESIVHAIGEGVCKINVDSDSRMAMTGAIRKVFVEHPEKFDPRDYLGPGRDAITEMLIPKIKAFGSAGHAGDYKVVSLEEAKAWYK
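40 nM FBPA preincubated 10 min at RT with compound (up to 57.5 uM final), then substrate plus GAPDH/TPI/NAD/arsenate coupling and diaphorase/resazurin added. Fluorescence read after 20 min at RT, 525/598 nm.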
An asterisk follows results filed as active; [ ] = another dose, or the depositor's remark. Many of the other results were omitted from the sample, so hits are more common in it than they were. Unless noted, calls come from the whole dose curve; as a rule, active = well fitted curve in the direction sought with a large enough effect; inconclusive = small, poorly fitted or top-dose-only effect, or another doubt; inactive = no such curve, though single readings can be large; an effect the other way counts as inactive or inconclusive.

Results for C=CCNc1ncnc2c1cnn2-c1ccc(OC)cc1 ?
CHX counter: 30*; Shiga inhibitor: 61*; TbPYK inhibitor: 2%; RE007 growth inh: 2%; LmPK inh: -9%; FBPA Giardia inh: -15%

What do the screens show for `CCCC12CN3CC(CCC)(CN(C1)C3c1ccccc1)C2=O` (configuration not stated)?
TbPYK inhibitor: 7%

How did CCN(CC)C(=O)C(=O)Nc1ccc(Oc2ccccc2)cc1 do in these assays?
CHX counter: 24*; Shiga inhibitor: 78*; TbPYK inhibitor: -2%; RE007 growth inh: -2%; LmPK inh: 5%; FBPA Giardia inh: -10%

What do the screens show for `Cc1ccccc1-c1cc(-c2ccccc2O)n[nH]1`?
CHX counter: 30*; Shiga inhibitor: 75*; TbPYK inhibitor: inconclusive; RE007 growth inh: inconclusive; LmPK inh: -1%; FBPA Giardia inh: -4%

How did O=C(CCSc1nnc2ccccn12)Nc1ccc2c(c1)OCO2 do in these assays?
CHX counter: 17; Shiga inhibitor: 22; TbPYK inhibitor: 1%; RE007 growth inh: -14%; LmPK inh: 0%; FBPA Giardia inh: 0%

How did O=C(c1cc(C2CC2)on1)N1CCN(c2ccc(F)cc2)CC1 do in these assays?
CHX counter: 1; Shiga inhibitor: 3; TbPYK inhibitor: -12%; RE007 growth inh: 5%; LmPK inh: -1%; FBPA Giardia inh: -4%

How did CCN(C(=O)CSc1nc2ccccc2n1Cc1ccc(C(=O)OC)cc1)c1ccccc1 do in these assays?
TbPYK inhibitor: 0%

Results for Cc1nn(-c2nc3ccccc3[nH]2)c(=O)c2ccccc12 ?
CHX counter: -7; Shiga inhibitor: -21; TbPYK inhibitor: inconclusive; RE007 growth inh: 6.3µM*; LmPK inh: 7.1µM*; FBPA Giardia inh: -5%

What do the screens show for `Cc1[nH]c2ccc(C(=O)NCCc3ccccc3Cl)cc2c1C`?
TbPYK inhibitor: 4%

Results for O=C(Nc1nc2ccccc2[nH]1)c1ccccc1[N+](=O)[O-] ?
CHX counter: 35*; Shiga inhibitor: 51*; TbPYK inhibitor: 4%; RE007 growth inh: -9%; LmPK inh: -3%; FBPA Giardia inh: -26%

Results for COc1cccc(OCc2cc(C(=O)NC(C)c3cnn(C)c3C)no2)c1 (configuration not stated) ?
CHX counter: 27*; Shiga inhibitor: 59*; TbPYK inhibitor: 13%; RE007 growth inh: 3%; LmPK inh: 2%; FBPA Giardia inh: 15%

What do the screens show for `CCc1cccc(CC)c1NC(=O)CN(C)S(=O)(=O)c1ccc2c(c1)n(C)c(=O)c(=O)n2C`?
TbPYK inhibitor: -8%

Results for CCOc1ccc(S(=O)(=O)c2cn(Cc3ccc(C)cc3)c3ccc(OC)cc3c2=O)cc1 ?
TbPYK inhibitor: -10%

Results for COCc1cn(-c2nc3ccccc3s2)nn1 ?
TbPYK inhibitor: 8%; RE007 growth inh: -11%

How did COC(=O)CSc1nc2ccccc2o1 do in these assays?
CHX counter: -3; Shiga inhibitor: 15; TbPYK inhibitor: -5%; RE007 growth inh: 10%; LmPK inh: -2%; FBPA Giardia inh: 10%

How did O=C(CSc1ccc(-c2ccncc2)nn1)N1CCCCC1 do in these assays?
CHX counter: 9; Shiga inhibitor: -4; TbPYK inhibitor: 3%; RE007 growth inh: -2%; LmPK inh: 1%; FBPA Giardia inh: 1%

Results for COc1ccc(NC(=O)/C=C/c2ccc(Br)o2)cn1 ?
CHX counter: 20*; Shiga inhibitor: 86*; TbPYK inhibitor: -30%; RE007 growth inh: -10%; LmPK inh: 0%; FBPA Giardia inh: inconclusive

How did N#C/C(=C\c1ccc(O)c(O)c1)C(=O)c1ccc(O)c(O)c1 do in these assays?
TbPYK inhibitor: inconclusive; RE007 growth inh: 0%[18.4 µM]; FBPA Giardia inh: -28%

What do the screens show for `CC(C)(C)NC(=O)C(c1ccncc1)N(C(=O)Cn1nnc(-c2ccc(F)cc2)n1)c1ccccc1F` (configuration not stated)?
CHX counter: 21*; Shiga inhibitor: 38; TbPYK inhibitor: 0%; RE007 growth inh: 0%; LmPK inh: -5%; FBPA Giardia inh: 0%

What do the screens show for `O=C(NC(=S)Nc1ccc(F)cc1)C1CCCCC1`?
CHX counter: 23*; Shiga inhibitor: 89*; TbPYK inhibitor: 0%; RE007 growth inh: -15%; LmPK inh: -11%

Results for O=C(Oc1ccc2cc(Br)ccc2c1)N1CCCCCC1 ?
CHX counter: 48*; Shiga inhibitor: 58*; LmPK inh: 0%; FBPA Giardia inh: 2%

What do the screens show for `COc1ccc(Br)cc1C(=O)Nc1ccc(N2CCCC2)cc1`?
CHX counter: -3; Shiga inhibitor: -8; TbPYK inhibitor: inconclusive; RE007 growth inh: 4%; LmPK inh: -4%; FBPA Giardia inh: 5%

What do the screens show for `O=C(CCOc1ccccc1)Nc1ccccc1F`?
CHX counter: 32*; Shiga inhibitor: 74*; TbPYK inhibitor: 3%; RE007 growth inh: 21%; LmPK inh: 1%; FBPA Giardia inh: 12%

How did Cc1ccc(NC(=O)[C@H](CC(C)C)NC(=O)[C@@H]2Cc3ccccc3CN2)cc1 do in these assays?
CHX counter: 18; Shiga inhibitor: 9; TbPYK inhibitor: 8%; RE007 growth inh: 9%; LmPK inh: 0%

What do the screens show for `Cc1cccc(C)c1OCc1cc(C(=O)N(Cc2nccn2C)C(C)C)no1`?
CHX counter: 19*; Shiga inhibitor: 25; TbPYK inhibitor: 4%; RE007 growth inh: -6%; LmPK inh: 1%; FBPA Giardia inh: -10%

Results for O=C(NCc1cccnc1)C1COc2ccccc2O1 (configuration not stated) ?
CHX counter: -2; Shiga inhibitor: -8; TbPYK inhibitor: 2%; RE007 growth inh: -22%; LmPK inh: -4%; FBPA Giardia inh: 0%

Results for COCCCNC(=O)/C=C1\Sc2ccccc2N(Cc2ccccc2F)C1=O ?
CHX counter: 32*; Shiga inhibitor: 44; TbPYK inhibitor: -5%; RE007 growth inh: -9%; LmPK inh: -5%; FBPA Giardia inh: 2%

What do the screens show for `CC(=O)c1ccc(OCc2cc(C(=O)N3CCCCC3c3cccnc3)no2)cc1` (configuration not stated)?
CHX counter: 54*; Shiga inhibitor: 81*; TbPYK inhibitor: 0%; RE007 growth inh: -5%; LmPK inh: 0%

What do the screens show for `CC(=O)c1cn(CCOc2ccc(F)cc2)c2ccccc12`?
CHX counter: 12*; TbPYK inhibitor: 3%; RE007 growth inh: -1%; LmPK inh: -2%; FBPA Giardia inh: -1%

How did CC(C)(C)n1cnc2cc(NC(=O)c3ccccc3)ccc21 do in these assays?
CHX counter: 34*; Shiga inhibitor: 93*; TbPYK inhibitor: -13%; RE007 growth inh: 6%; LmPK inh: -9%; FBPA Giardia inh: 12%

How did C=CCC(CC=C)(CNC(=O)C(=O)Nc1ccc(Br)cc1)c1ccc(OC)c(OC)c1 do in these assays?
TbPYK inhibitor: -5%
